Holding throughout (test): NCI-60 one-dose screen, 48 h (100 = growth as untreated, 0 = no growth, -100 = all killed)
Common to all, as to details: 10 µM unless noted

Assay [1] relates to NCI-H23 lung.
Assay [2] deals with NCI-H226 lung.
The test system of assay [3] is NCI-H322M lung.
Assay [4] deals with HOP-62 NSCLC.
In assay [5] the test system is NCI-H460 lung.
Assay [6] deals with HOP-92 NSCLC.
The subject of assay [7] is NCI-H522 lung.
The test system of assay [8] is A549/ATCC NSCLC.
The test system of assay [9] is 786-0 renal.
The subject of assay [10] is DU-145 prostate.
Assay [11] has as its system K-562 leukemia.
Assay [12] concerns MDA-MB-231 breast.
The test system of assay [13] is RXF 393 renal.
The subject of assay [14] is SF-268 CNS.
For assay [15], the system named is SF-295 CNS.
For assay [16], the system named is SF-539 CNS.
Assay [17] concerns UACC-257 melanoma.
For assay [18], the system named is M14 melanoma.
The test system of assay [19] is MALME-3M melanoma.

The panel holds about 83,000 compounds, 20% with a hit somewhere; the sample as a whole holds those more often.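 96-well plates, one dose, 48 hours. Percent growth reported; active if below 10.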 Values without a mark were called inactive. Activity calls are given as the source filed them.

Consider `O=C(c1ccccc1)c1ccc(Cl)c([N+](=O)[O-])c1`, for which the growth in assay [1] is 100%; in assay [2] it was 104%; in assay [3] it was 90.6%; in assay [4] it was 124%; in assay [5], 101%; in assay [6], 99.1%. In addition, the growth in assay [7] was 77%; in assay [8] it was 103%; in [9], 103%; in assay [10], 75.4%; in assay [11], 7.38% (active); in assay [12], 114%. Moreover, the growth is 104% in [13]; 88.6% in [14]; 99% in assay [15]; 97.9% in assay [16]; 87.6% in assay [17]; 94.6% in assay [18].

As to `O=C1CSC(c2ccc(O)cc2)N1c1nnc(Cn2cnnc2)o1` (configuration not stated), the growth in assay [1] was 100%; in assay [2] it was 98.6%; in assay [3] it was 95.8%; in assay [4], 99.8%; in assay [5], 115%; in assay [6] it was 71.9%. Besides, the growth in assay [7] is 99.1%; in assay [8] it was 90.3%; in assay [9], 94.1%; in assay [10], 93.3%; in assay [11] it was 45.3%; in [19] it was 54.1%. Also, the growth was 94.8% in assay [12]; 70.3% in assay [14]; 38.6% in [15]; 97.6% in assay [16]; 96.9% in [17]; 94.6% in assay [18].

For `O=C1Nc2ccccc2SC1C1SC(=S)N(Cc2ccccc2)C1=O` (configuration not stated), the growth in assay [1] was 96.5%; in assay [2], 107%; in assay [3], 113%; in assay [4], 110%; in assay [5] it was 106%; in assay [6], 53.1%. In addition, the growth is 100% in [7]; 93% in assay [8]; 100% in [9]; -34.7% (active) in assay [10]; 4.45% (active) in [11]; 53.7% in [19]. Besides, the growth in [12] was 94.8%; in assay [14] it was 37.7%; in [15], 63.2%; in assay [16] it was 90.7%; in assay [17], 88.3%; in assay [18], 94.5%.

As for `CCOC(=O)Cc1csc2nc(-c3ccccc3)nn12`, the growth in [1] was 97.9%; in assay [2], 101%; in [3] it was 125%; in assay [4], 103%; in assay [5], 108%; in assay [6], 79.1%. Besides, the growth in [7] is 103%; in assay [8], 105%; in assay [9] it was 92%; in [10], 108%; in assay [11], 128%; in assay [12], 104%. The growth is 110% in [13]; 105% in assay [14]; 127% in assay [15]; 95.6% in [16]; 119% in assay [17]; 104% in assay [18].

As to `CC(C)CCC[C@@H](C)[C@H]1CCC2C3=CCn4c(=O)ccc(=O)n4C3CC[C@@]21C` (some centres not stated), the growth is -55.4% (active) in [1]; -91.8% (active) in assay [2]; -55.3% (active) in assay [3]; -93.3% (active) in assay [4]; -89.9% (active) in assay [5]; -94% (active) in assay [6]. In addition, the growth in assay [7] was -66.1% (active); in assay [8], -79.3% (active); in assay [9] it was -100% (active); in assay [10], -93.7% (active); in assay [11], -40% (active); in [12] it was -89.2% (active). In addition, the growth in [13] was -76% (active); in [14] it was -91.6% (active); in assay [15], -92.3% (active); in assay [16], -99.5% (active); in assay [17], -79.3% (active); in [18], -98% (active).

Turning to `CC/C=C/[C@@H]1C=C[C@@H]2CCC[C@H]2[C@@H]1CC[C@H](O)[C@H](C)N`, the growth was -63.4% (active) in assay [1]; 91.5% in assay [2]; -35.4% (active) in assay [3]; -89.7% (active) in [4]; -83.1% (active) in [5]; 12% in assay [6]. Besides, the growth in assay [7] is -56.9% (active); in [8], 3.8% (active); in assay [9] it was -92.4% (active); in assay [10] it was -12.9% (active); in assay [11] it was -18.6% (active); in assay [19], -80.2% (active). In addition, the growth in [12] was -22.5% (active); in assay [14], 29.2%; in assay [15], -71.3% (active); in [16], -67.6% (active); in assay [17], -71.5% (active); in assay [18], -76.4% (active).

Consider `COc1ccc(-c2nnc(SCC(=O)NC3=NN=C(c4ccccc4)CS3)o2)cc1`, for which the growth was 103% in assay [1]; 93.8% in assay [2]; 102% in assay [3]; 86.2% in assay [4]; 101% in assay [5]; 98.5% in assay [6]. In addition, the growth was 93.3% in [7]; 74.7% in [8]; 101% in assay [9]; 102% in assay [10]; 105% in assay [19]; 91.5% in [12]. Moreover, the growth in [13] is 117%; in [14], 94.2%; in [15] it was 98%; in [16], 101%; in [17], 67.1%; in assay [18] it was 95.5%.

`COc1ccc(-c2nnc(-c3ccc4c(c3)nc(-c3ccccc3)n4C3CCCCC3)o2)cc1`: the growth was 62.5% in [1]; 46.4% in assay [2]; 87% in [3]; 50.5% in [4]; 64.4% in [5]; 57% in [6]. Also, the growth was 17.6% in [7]; 50.3% in assay [8]; 77.5% in [9]; 71.7% in assay [10]; 69.4% in assay [19]; 72.9% in [12]. In addition, the growth in [13] was 97.3%; in [14], 71.2%; in assay [15], 53.2%; in assay [16], 88.1%; in assay [17] it was 67.4%; in assay [18], 38.9%.

`CCCCCCCCN(CCCCCCCC)C(=N)c1ccnc2ccccc12`: the growth in [1] was -66.4% (active); in [2], 56.5%; in assay [3], -64.5% (active); in assay [4], -85.7% (active); in [5], -78% (active); in assay [6], -21.2% (active). Further, the growth in assay [7] was -74.7% (active); in [8], -82.5% (active); in [9], -100% (active); in assay [11], -52.7% (active); in assay [19], -78.5% (active); in assay [12], -77.2% (active). Besides, the growth is -87.8% (active) in assay [13]; -71.8% (active) in [14]; -84.4% (active) in [15]; -87.6% (active) in assay [16]; -68.9% (active) in assay [17]; -84.6% (active) in [18].

Source of the values: PubChem BioAssay (NCI).
